# In PubChem BioAssay (NCI):
# This is part of a sample that, as a whole, favours compounds with a hit. Of some 83,000 tested, about 20% had one in any assay.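 Treatment: one concentration, 48 hours, 96-well format. Scoring: percent growth, with anything below 10 considered active.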 Values without a mark were called inactive. Activity calls are given as the source filed them.
# Assays:
# Test in all cases: NCI-60 one-dose screen, 48 h (100 = growth as untreated, 0 = no growth, -100 = all killed)
# Conditions in all cases: 10 µM unless noted
# NCI-H23 lung = system: NCI-H23 lung
# NCI-H226 lung = system: NCI-H226 lung
# NCI-H322M lung = system: NCI-H322M lung
# HOP-62 NSCLC = system: HOP-62 NSCLC
# NCI-H460 lung = system: NCI-H460 lung
# HOP-92 NSCLC = system: HOP-92 NSCLC
# NCI-H522 lung = system: NCI-H522 lung
# A549/ATCC NSCLC = system: A549/ATCC NSCLC
# 786-0 renal = system: 786-0 renal
# COLO 205 colon = system: COLO 205 colon
SMILES,growth (NCI-H23 lung) [%],growth (NCI-H226 lung),growth (NCI-H322M lung) [%],growth (HOP-62 NSCLC),growth (NCI-H460 lung),growth (HOP-92 NSCLC),growth (NCI-H522 lung),growth (A549/ATCC NSCLC),growth (786-0 renal),growth (COLO 205 colon)
CCCCC(CCc1ccccn1)C(=O)c1ccccc1 (stereo not given),98.8,118%,103,106%,112%,94.9%,131%,111%,110%,112%
COc1cc(C2CC(c3ccc(Cl)cc3)=NN2C=O)ccc1OS(=O)(=O)c1ccc(C)cc1 (stereo not given),83.5,84.5%,97,96.6%,91%,85.1%,82.7%,78.8%,88.4%,100%
CC(=O)N[C@@H](CCC(N)=O)C(=O)O,92.6,87.9%,111,102%,105%,61.3%,103%,88.2%,82.6%,124%
O=C(O)c1cn(-c2ccccc2)nc1-c1ccc(O)cc1,93.9,107%,100,92.7%,94.7%,85.5%,78.6%,92.4%,97.4%,109%
Cc1cc(C)cc(Nc2cc(C)nc3nc(C(F)(F)F)nn23)c1,40,37.8%,25,47.8%,11%,69.8%,6.54% (active),27.5%,36.6%,16.7%
COc1ccc(-n2nc(C(=O)NCC(=O)Nc3nc4cc(OC)ccc4s3)c3ccccc3c2=O)cc1,19.5,-11.1% (active),31.4,-78.7% (active),1.04% (active),-34.9% (active),-9.83% (active),0.477% (active),20.4%,32.7%
COc1cc(C(=O)/C=C/c2cn(-c3ccccc3)nc2-c2cccc(Nc3ccnc4cc(Cl)ccc34)c2)cc(OC)c1OC,100,98.1%,88.1,78.2%,90.5%,73.3%,106%,91.5%,89%,88.9%
Cc1nc2ccc(Nc3nc(NCCN4CCOCC4)nc(Nc4ccc(F)cc4)n3)cc2n1Cc1ccccc1,67,72.1%,64.1,47.8%,29.4%,30.3%,58.7%,46.3%,4.17% (active),1.19% (active)
COc1ccc(-c2nnc(SCC(=O)Nc3ccc(C(=O)/C=C/c4ccc(Cl)cc4)cc3)n2-c2ccccc2)cc1,91.1,103%,118,100%,106%,105%,84%,88.5%,97.4%,107%
COc1ccc(-c2nsc3c2NC(=O)CC3c2cccc(F)c2)cc1 (stereo not given),59,76.5%,53.6,60.2%,10.4%,52.7%,4.49% (active),34.3%,80%,25.8%
COc1ccccc1/C=N\NC(=S)Nc1ccc(F)cc1,72.5,90.9%,96,79.8%,80.5%,71%,38.1%,68%,93.6%,91.9%
O=Cc1ccc2nc(C(Cl)(Cl)Cl)ccc2c1,92.4,97%,91.9,104%,94.7%,91.8%,94.4%,108%,99%,115%
C#CC[C@@H]1C[C@]2(C)[C@H]3CC=C4[C@H]5[C@@H](C)[C@H](C)CC[C@]5(C(=O)NCCCCN)CC[C@@]4(C)[C@]3(C)CC[C@H]2C(C)(C)[C@H]1OC(C)=O,94.8,87.1%,92.4,89.2%,1.45% (active),44.1%,81.7%,72.6%,79.9%,6.68% (active)
CNC(=O)c1cc(Oc2ccc(NC(=O)c3nc(S(C)(=O)=O)n(C)c3-c3ccc(F)cc3)cc2)ccn1,79.1,87.4%,62.5,91.3%,59.4%,77.3%,84.5%,82.5%,75.4%,59.4%
CC(C)(C)NC(=O)C(OC(=O)C1CCc2cc(F)ccc2O1)c1ccccc1Cl (stereo not given),93.5,95.6%,95.6,94.4%,104%,89%,82.4%,98.6%,100%,130%
O=C(Nc1ccc(OS(=O)(=O)c2ccc(F)cc2)cc1)C12CC3CC(CC(C3)C1)C2,74.9,87.6%,92.4,54.1%,63.6%,48.1%,66%,56.2%,59.3%,54.3%
CCc1oc2ccccc2c1C(=O)c1cc(I)c(O)c(I)c1,58.5,74.8%,98.3,108%,21.6%,53.2%,30%,40.3%,62%,104%
C#CC[C@@H]1C[C@]2(C)[C@H]3CC[C@@H]4[C@H]5C(C(=C)C)CC[C@]5(C(=O)NCCCCCCCCN)CC[C@@]4(C)[C@]3(C)CC[C@H]2C(C)(C)[C@H]1OC(C)=O (stereo not given in full),97.3,95.6%,101,103%,16.3%,70.6%,88.1%,93.3%,85.1%,86%
Nc1nc2c(c3ncccc13)C(c1ccccc1)Cc1ncccc1-2 (stereo not given),83.3,88.4%,102,72.1%,92%,96.1%,42.9%,72.3%,104%,87.8%
CCNS(=O)(=O)c1ccc(C)cc1,100,103%,102,100%,101%,69.7%,114%,95.8%,110%,113%
COc1cc(/C=C2\C(=O)Nc3ccc(N(C)C)cc32)cc(OC)c1OC,26.8,25.8%,37.6,45.5%,6.86% (active),33.2%,23.8%,-3.78% (active),28.4%,28%
COc1cc(-c2csc(NC(=O)Nc3cccc(C(F)(F)F)c3)n2)cc(OC)c1OC,27.8,55.6%,68.3,63.6%,53.8%,47.8%,40.7%,34.2%,64.2%,75.4%
O=C(O)Cn1ccc2ccccc21,100,110%,100,79.9%,103%,88.2%,77.7%,99.4%,101%,153%
Cc1n(Cc2ccc3ccccc3n2)cc[n+]1Cc1ccc2ccccc2n1,69.8,88.1%,103,90.6%,95%,74.5%,35.9%,88.6%,97.8%,33.2%
CCc1ccc(Nc2cc(C)c3ccc(O)cc3n2)cc1,90.4,76.7%,82.9,88%,64.3%,74.4%,92.2%,85%,68.1%,-81.3% (active)
CCCCCCCCCC1=NC(C)(C)CN1C(C)(C)CO,89.1,105%,89.4,100%,105%,91%,80.9%,99.6%,100%,184%
COc1c(C(=O)/C=C/c2ccc(C)o2)c(O)cc2occc12,79.5,75.3%,97.2,59.2%,70.1%,68%,41.8%,58.8%,99.1%,104%
